# Laboratory results as given in article PMC4336329 (PLoS ONE, 2015).
# The campaign covered roughly 310,000 compounds. About 14,000 (4.5%) showed an effect of 50% or more. The effect is printed as a negative number. What follows is part of a selection rich in strong results, with near analogues and random picks from the rest.
# Target: human ether-à-go-go-related gene (hERG) potassium channel (human, UniProt Q12809)
# Experiment: primary screen, population patch clamp on CHO cells stably expressing hERG; higher = less effect of the substance
# 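Note: peak tail current of the secondary pulse compared with the same well before compound.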
# Sequence of human ether-à-go-go-related gene (hERG) potassium channel (Q12809 whole entry, looked up): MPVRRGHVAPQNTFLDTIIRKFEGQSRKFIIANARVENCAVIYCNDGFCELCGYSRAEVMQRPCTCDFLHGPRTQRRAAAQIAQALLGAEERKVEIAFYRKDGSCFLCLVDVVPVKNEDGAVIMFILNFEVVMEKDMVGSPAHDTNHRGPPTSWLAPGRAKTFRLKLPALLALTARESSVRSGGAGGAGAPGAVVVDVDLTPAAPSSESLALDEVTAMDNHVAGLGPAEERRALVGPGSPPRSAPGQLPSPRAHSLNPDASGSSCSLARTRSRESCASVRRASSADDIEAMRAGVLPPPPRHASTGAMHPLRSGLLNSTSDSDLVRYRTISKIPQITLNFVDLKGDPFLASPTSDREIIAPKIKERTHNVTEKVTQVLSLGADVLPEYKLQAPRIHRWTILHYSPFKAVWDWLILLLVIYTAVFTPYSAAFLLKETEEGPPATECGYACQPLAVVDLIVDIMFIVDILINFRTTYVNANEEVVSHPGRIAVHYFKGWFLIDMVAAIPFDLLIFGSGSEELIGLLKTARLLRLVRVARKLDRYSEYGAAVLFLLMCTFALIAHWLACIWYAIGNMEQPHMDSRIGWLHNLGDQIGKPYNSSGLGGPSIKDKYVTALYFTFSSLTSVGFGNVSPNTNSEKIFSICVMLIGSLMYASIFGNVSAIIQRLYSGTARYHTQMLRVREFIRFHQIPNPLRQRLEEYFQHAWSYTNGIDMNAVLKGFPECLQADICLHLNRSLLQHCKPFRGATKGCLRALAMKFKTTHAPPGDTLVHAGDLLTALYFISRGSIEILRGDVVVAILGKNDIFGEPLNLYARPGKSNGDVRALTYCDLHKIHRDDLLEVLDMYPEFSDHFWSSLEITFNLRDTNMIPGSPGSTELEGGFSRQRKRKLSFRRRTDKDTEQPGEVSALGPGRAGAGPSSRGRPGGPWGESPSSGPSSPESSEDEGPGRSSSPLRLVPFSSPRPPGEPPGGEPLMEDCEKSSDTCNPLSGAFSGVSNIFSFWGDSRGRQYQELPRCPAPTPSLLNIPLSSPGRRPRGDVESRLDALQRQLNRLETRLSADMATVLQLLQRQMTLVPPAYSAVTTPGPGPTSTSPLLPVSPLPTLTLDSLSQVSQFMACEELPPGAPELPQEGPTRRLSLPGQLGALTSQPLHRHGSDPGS
row,Compound,"hERG current change (%, negative = inhibition) at 10uM [%]"
1,COc1ccc2oc(=O)cc(CN3CCN(Cc4ccc(OC)c(OC)c4OC)CC3)c2c1,-39.7
2,CCCNC(=O)Nc1ccccc1C(=O)Nc1ccc(OC)cc1,2.77
3,COc1cc(OC)c2ccc(=O)oc2c1C(CCN1CCCCC1)c1ccc(N(C)C)cc1 (centres unmarked),-16
4,CCc1ccccc1NC(=O)CSc1nc(-c2ccccc2)nn1C(=O)c1cccc([N+](=O)[O-])c1,-0.129
5,CN(C)C1=NC[C@H](Cc2ccccc2)N1CCc1ccc(F)cc1,-60.6
6,Cc1ccc2occ(C(c3nnnn3C3CCCC3)N3CCN(C(=O)c4ccco4)CC3)c(=O)c2c1 (centres unmarked),-45.7
7,COc1ccc(C(=O)NCc2ccc(-c3nc4ccccc4s3)cc2)cc1,10.1
8,Cc1cc[n+](Cc2ccccc2)cc1.[O-][Cl+3]([O-])([O-])[O-],18.9
9,Cc1ccccc1NC(=O)Cn1c(C)nc2ccc(N)cc2c1=O,7.11
10,Cc1ccc2c(CC(=O)Nc3c(C)n(C)n(-c4ccccc4)c3=O)coc2c1,-7.21
11,COc1c(C)cccc1C(=O)Nc1ccc(N2CCN(S(C)(=O)=O)CC2)cc1,5.12
12,Cc1ccc(NC(=S)N(CCCN2CCOCC2)Cc2cccnc2)cc1C,7.44
13,Cn1cnnc1SCCNS(=O)(=O)c1ccccc1,10.8
14,CCOC(=O)C1(CCOc2ccccc2)CCN(Cc2cccc(OCCO)c2)CC1,-83.4
15,CCNc1nc(NC(C)C)nc(N(C#N)CCOc2ccccc2)n1,-26
16,COc1ccccc1NCCC(=O)OCC(=O)NCc1ccco1,23.7
17,O=C(COC(=O)c1cc(NS(=O)(=O)c2cccs2)ccc1O)Nc1ccc(F)c(F)c1F,4.87
18,CCN(CC(=O)NCc1cccs1)C(=O)c1cc(S(=O)(=O)N2CCCCC2)ccc1Cl,-40.2
19,CCOC(=O)CSc1nc2cc(C(=O)N3CCC(C(N)=O)CC3)ccc2c(=O)n1C1CCCCC1,-10.7
20,COc1ccc(OC)c2nc(-c3ccc4c(c3)OCO4)ccc12,10.4
21,CN(C)C(CNS(=O)(=O)c1ccc(Cl)cc1)c1cccnc1 (centres unmarked),18.2

row,Compound,"hERG current change (%, negative = inhibition) at 10uM [%]"
1,COc1ccc(C(=O)N2CCN(C3CCCCC3)CC2)cc1OC.O=C(O)C(=O)O,-73.6
2,CC1(C)CC(NC(=O)C(F)(F)F)CC(C)(C)N1OC(=O)c1ccco1,1.13
3,O=C(NCCNS(=O)(=O)c1ccc(C(F)(F)F)cc1)N1CCOCC1,6.84
4,O=C(COc1ccc(C(=O)NCCc2ccccc2)cc1)Nc1ccccc1,7.64
5,Cc1ccc(C)c(OCCC(=O)OCC(=O)NC(=O)NCc2ccccc2)c1,4.16
6,CCOC(=O)c1c(-c2ccccc2)oc2cc(CN(C)C)c(O)c(CN(C)C)c12,-41.5
7,COc1cc(C(=O)N/N=C/c2ccc(OC(=O)c3ccccc3Cl)c(OC)c2)ccc1O,13.4
8,CCN(CC)CCn1c2c(c(SCC(=O)Nc3nc4ccccc4s3)nc1=O)CCCC2,-60.2
9,CCN(CC)C1CCN(C(=O)c2cc(COc3ccc(F)cc3Cl)on2)C1 (centres unmarked),-70
10,CC(C)OC(=O)/C(C#N)=C/c1cn(Cc2ccccc2)c2ccccc12,-6.73
11,O=C(NCC1CC1)Nc1ccccc1F,18.8
12,N#Cc1nc(COc2ccc(Cl)cc2)oc1N1CCN(Cc2ccccc2)CC1,-1.08
13,CC1(C)CC(=O)CC2(C1)NCC(c1ccccc1)c1c2[nH]c2ccccc12.Cl (centres unmarked),-85.8
14,Cc1ccc(-c2csnn2)cc1,6.13
15,O=C1C2CCCN2C(=O)N1CCN1CCN(CCO)CC1 (centres unmarked),-5.52
16,COc1ccc(OCCN2CCN(C3CC(=O)N(CCC(C)C)C3=O)CC2)cc1 (centres unmarked),-63.4
17,CCOC(=O)C1(CC2CCCCO2)CCN(S(=O)(=O)c2cc(C)cs2)CC1 (centres unmarked),-59
18,CCN1CCCC1CNC(=O)c1cc2c(OC)c(OC)c(OC)cc2[nH]1 (centres unmarked),23.2
19,CCn1ncc(S(=O)(=O)NCc2ccco2)c1C,-0.626
20,O=C(c1cccc(Cl)c1)N1CCC(c2nc3ccccc3[nH]2)CC1,-38.2
